Records with an inconclusive call do not appear. The source made the active and inactive calls. Unless noted, calls come from the whole dose curve; as a rule, active = well fitted curve in the direction sought with a large enough effect in the repeat runs; inconclusive = weak or mixed curves; inactive = no such curve, though single readings can be large; an effect the other way counts as inactive or inconclusive.
Columns and labels:
[1] = qHTS assay to identify small molecule agonists of the vitamin D receptor (VDR) signaling pathway - cell viability counter screen (AID 743224); note: series mostly up to about 63 µM; nearly all actives have a fitted effect of over 50% in size
Method in brief: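 Plated VDR-bla cells (4 h, 37C) received compound, incubated 16 h, then LiveBLAzer substrate 2 h RT; CellTiter-Glo added afterwards, luminescence read at 30 min.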

[2] = qHTS assay to identify small molecule antagonists of the vitamin D receptor (VDR) signaling pathway - cell viability counter screen (AID 743225); note: nearly all actives have a fitted effect of over 50% in size
Method in brief: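 Parallel cytotoxicity test: VDR-UAS-bla HEK 293T, 3 nM (final) 1-alpha,25-dihydroxyvitamin D3 with test compound, 16 h, 37C. Endpoint is CellTiter-Glo luminescence in the same wells.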

[3] = qHTS assay to identify small molecule agonists of the NFkB signaling pathway (AID 1159509; active = well fitted curve in the direction sought with a large enough effect in the signal ratio in the repeat runs, not every such curve was filed as active; the % refers to the signal ratio; note: series mostly up to about 61 µM)
Method in brief: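 ME-180 NFkB-bla, 2,000 cells/well, overnight plating; cpd pinned in DMSO, 5 h 37 C; B/G FRET substrate 1.5 h RT; ex 405, em 460/530 nm.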

[4] = qHTS assay to identify small molecule agonists of the NFkB signaling pathway - cell viability counter screen (AID 1159515; calls by dose curve; note: series mostly up to about 61 µM; nearly all actives have a fitted effect of over 55% in size)
Method in brief: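 Using the same wells as the NFkB reporter read, ME-180 NFkB-bla cells given compounds for 5 hr were assessed for viability via CellTiter-Glo, with luminescence taken after a 30 min room-temperature incubation.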

[5] = qHTS assay to identify small molecule agonists of the endoplasmic reticulum stress response signaling pathway (AID 1159516; active = well fitted activation curve with a large enough effect in the signal ratio in the repeat runs, not every such curve was filed as active; the % refers to the signal ratio)
Method in brief: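 An ESRE-bla HeLa cell assay: compounds were pin-transferred from DMSO onto overnight-plated cells and left 5 hr at 37 C. Substrate was then loaded for 2 hr at room temperature before reading fluorescence at 460 nm and 530 nm.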

[6] = qHTS assay to identify small molecule antagonists of the retinoid-related orphan receptor gamma (ROR-gamma) signaling pathway - cell viability counter screen (AID 1159520); note: nearly all actives have a fitted effect of over 50% in size
Method in brief: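 Tet-on ROR gamma CHO cells (1,000/well) were plated 4 hr, given compounds in DMSO for 2 hr at 37 C, then induced with 1 uM final doxycycline for 16 hr. Viability was read as ATP by CellTiter-Glo luminescence after 30 min.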

[7] = target: Nuclear receptor ROR-gamma (Homo sapiens) (UniProt P51449); test: qHTS assay to identify small molecule antagonists of the retinoid-related orphan receptor gamma (ROR-gamma) signaling pathway (AID 1159521;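 note: CHO cells with doxycycline inducible ROR-gamma driving an RORE luciferase reporter; top concentration of the series differs between compounds; nearly all actives have a fitted effect of over 50% in size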)
Method in brief: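 Decreased RORE-driven luciferase luminescence indicates antagonism. Tet-on RORγ CHO cells received compound, then 1 uM final doxycycline 2 h later; signal read after 16 h incubation.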

[8] = qHTS assay to identify small molecule agonists of the AP-1 signaling pathway - cell viability counter screen (AID 1159525; calls by dose curve; note: nearly all actives have a fitted effect of over 55% in size)
Method in brief: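 ME-180 AP-1-bla, 2500 cells/well, Opti-MEM + 0.5% dialyzed FBS; overnight 37 °C; cpd 15-pt titration, 5 h 37 °C; CellTiter-Glo 30 min RT; luminescence read; normalised to TOAB and DMSO controls.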

[9] = qHTS assay to identify small molecule agonists of the AP-1 signaling pathway (AID 1159526; calls by dose curve)
[10] = target: Retinoic acid receptor RXR-alpha (Homo sapiens) (UniProt P19793); test: qHTS assay to identify small molecule agonists of the RXR signaling pathway (AID 1159527; calls by dose curve; note: nearly all actives have a fitted effect of over 35% in size)
Chain of Retinoic acid receptor RXR-alpha (Homo sapiens) (P19793 whole entry, looked up): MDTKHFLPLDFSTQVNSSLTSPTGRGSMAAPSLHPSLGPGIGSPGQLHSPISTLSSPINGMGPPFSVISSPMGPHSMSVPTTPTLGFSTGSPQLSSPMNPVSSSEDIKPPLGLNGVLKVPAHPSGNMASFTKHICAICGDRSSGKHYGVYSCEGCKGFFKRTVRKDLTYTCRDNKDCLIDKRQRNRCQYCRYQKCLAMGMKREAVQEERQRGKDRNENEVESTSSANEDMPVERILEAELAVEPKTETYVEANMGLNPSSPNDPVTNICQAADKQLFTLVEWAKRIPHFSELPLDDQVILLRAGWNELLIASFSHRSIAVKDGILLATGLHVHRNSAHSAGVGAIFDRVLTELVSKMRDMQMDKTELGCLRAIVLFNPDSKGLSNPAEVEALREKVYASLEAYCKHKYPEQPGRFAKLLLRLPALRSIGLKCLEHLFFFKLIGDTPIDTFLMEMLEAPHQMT
Method in brief: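 16 hr incubation of compound-treated RXR-alpha-UAS-bla HEK 293T cells (2% charcoal-stripped FBS, 37 C) preceded a 2 hr room-temperature LiveBLAzer FRET substrate step and blue/green fluorescence measurement.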

[11] = qHTS assay to identify small molecule agonists of the RXR signaling pathway - cell viability counter screen (AID 1159529)
Method in brief: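 In this parallel viability measure, GeneBLAzer RXR-alpha HEK 293T cells (2% charcoal-stripped FBS) were given a 5 hr preincubation, treated with compounds 16 hr at 37 C, and read by CellTiter-Glo luminescence.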

[12] = qHTS assay to identify small molecule antagonists of the retinoid acid receptor (RAR) signaling pathway - cell viability counter screen (AID 1159551); note: nearly all actives have a fitted effect of over 35% in size
Method in brief: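 Retinol-stimulated (1 uM final) C3RL4 cells, compound 6 h, 37 C; readout CellTiter-Glo luminescence (ATP) after 30 min RT incubation.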

[13] = qHTS assay to identify small molecule antagonists of the retinoic acid receptor (RAR) signaling pathway (AID 1159552; note: nearly all actives have a fitted effect of over 50% in size)
Method in brief: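 C3RL4 RARE-luc cells, overnight plating; retinol 1 uM final added right after compound; 6 hr 37 C; luciferase read at 30 min RT.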

[14] = qHTS assay to identify small molecule agonists of the retinoic acid receptor (RAR) signaling pathway (AID 1159553)
Method in brief: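 Reporter readout comes from luciferase under RARE control in C3RL4 cells; compound exposure lasts 6 hr at 37 C in 5% CO2, and luminescence is recorded following a 30 min room-temperature incubation with reagent.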

[15] = qHTS assay to identify small molecule antagonists of the estrogen related receptor (ERR) signaling pathway from Tox21 library - cell viability counter screen (AID 1224834); note: nearly all actives have a fitted effect of over 30% in size
Method in brief: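 After 17.5 h of compound exposure at 37 C, ERR cells are incubated with CellTiter-Fluor for 30 min and fluorescence intensity serves as the viability measure.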

[16] = target: Luciferin 4-monooxygenase (Photinus pyralis) (UniProt P08659); test: qHTS assay to identify small molecule inhibitors of firefly luciferase (AID 1224835); note: series mostly up to about 120 µM; nearly all actives have a fitted effect of over 25% in size
Chain of Luciferin 4-monooxygenase (Photinus pyralis) (P08659 whole entry, looked up): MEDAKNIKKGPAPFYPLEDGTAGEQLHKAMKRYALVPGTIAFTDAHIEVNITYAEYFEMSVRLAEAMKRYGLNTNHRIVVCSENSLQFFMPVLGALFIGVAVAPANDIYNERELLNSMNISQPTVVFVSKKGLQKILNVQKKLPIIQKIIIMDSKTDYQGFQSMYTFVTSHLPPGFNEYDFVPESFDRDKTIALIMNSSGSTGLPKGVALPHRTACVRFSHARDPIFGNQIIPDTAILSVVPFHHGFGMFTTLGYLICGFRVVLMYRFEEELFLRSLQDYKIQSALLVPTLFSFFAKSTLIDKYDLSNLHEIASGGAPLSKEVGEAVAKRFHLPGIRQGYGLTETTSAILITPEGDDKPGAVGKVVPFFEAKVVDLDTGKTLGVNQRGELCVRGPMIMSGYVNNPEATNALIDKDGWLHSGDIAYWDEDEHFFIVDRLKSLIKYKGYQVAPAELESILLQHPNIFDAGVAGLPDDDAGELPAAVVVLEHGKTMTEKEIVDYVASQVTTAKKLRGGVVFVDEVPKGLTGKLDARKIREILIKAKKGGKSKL
Method in brief: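 Quantitative HTS format; KM concentrations of both substrates. Purified P. pyralis FLuc activity quantified from luminescence images.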

[17] = qHTS assay to identify small molecule agonists of the constitutive androstane receptor (CAR) signaling pathway - cell viability counter screen (AID 1224836); note: series mostly up to about 92 µM; nearly all actives have a fitted effect of over 45% in size
Method in brief: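 Using CellTiter-Fluor, viability of HepG2 cells harbouring hCAR and CYP2B6-2.2kb was measured following 23 h incubation with a 15-concentration compound series plus PK11195 (0.75 uM final).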

[18] = qHTS assay to identify small molecule antagonists of the constitutive androstane receptor (CAR) signaling pathway - cell viability counter screen (AID 1224837); note: series mostly up to about 92 µM; nearly all actives have a fitted effect of over 45% in size
Method in brief: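 Counter screen run in HepG2-CYP2B6-hCAR cells: 4 hr settle, compound titration (15 concentrations) with 50 nM CITCO, 23 hr at 37 C/5% CO2, CellTiter-Fluor fluorescence.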

[19] = target: Nuclear receptor subfamily 1 group I member 3 (Homo sapiens) (UniProt Q14994); test: qHTS assay to identify small molecule antagonists of the constitutive androstane receptor (CAR) signaling pathway (AID 1224838);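 note: HepG2 cells stably expressing hCAR with CYP2B6 luciferase reporter stimulated by CITCO; nearly all actives have a fitted effect of over 40% in size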
Chain of Nuclear receptor subfamily 1 group I member 3 (Homo sapiens) (Q14994 whole entry, looked up): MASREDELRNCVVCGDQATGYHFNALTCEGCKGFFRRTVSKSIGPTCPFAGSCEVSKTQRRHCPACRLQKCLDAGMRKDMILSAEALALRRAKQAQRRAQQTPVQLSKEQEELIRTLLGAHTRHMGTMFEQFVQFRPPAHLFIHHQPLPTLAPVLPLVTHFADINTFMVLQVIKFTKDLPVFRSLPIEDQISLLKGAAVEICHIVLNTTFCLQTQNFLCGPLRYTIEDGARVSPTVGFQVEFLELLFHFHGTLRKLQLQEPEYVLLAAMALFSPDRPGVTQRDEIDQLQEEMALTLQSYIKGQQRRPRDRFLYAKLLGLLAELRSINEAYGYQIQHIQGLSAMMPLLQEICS
Method in brief: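 Cell line: HepG2 double-stable for hCAR and CYP2B6-2.2kb reporter. Agonist: CITCO, 50 nM final. Compounds: 15 concentrations, 24 h, 37 C. Detection: ONE-Glo luminescence.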

[20] = qHTS assay to identify small molecule agonists of the endoplasmic reticulum stress response signaling pathway - cell viability counter screen (AID 1159517; calls by dose curve)
Method in brief: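 CellTiter-Glo was added to wells already read for beta-lactamase FRET, and luminescence was recorded 30 min later. Cells: ESRE-bla HeLa, 1,500 per well, compound exposure 5 hr at 37 C.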

Measured: Potency

CC1OCCC1=O (configuration not stated)
inactive: [1] | [2] | [3] | [4] | [5] | [6] | [7] | [8] | [9] | [10] | [11] | [12] | [13] | [14] | [15] | [16] | [17] | [18] | [19]

NCc1ccc(S(N)(=O)=O)cc1
inactive: [1] | [3] | [4] | [5] | [6] | [7] | [8] | [9] | [10] | [11] | [12] | [13] | [14] | [15] | [16] | [17] | [18] | [19]

C=C(C)[C@@H]1CC=C(C)C(=O)C1
inactive: [1] | [2] | [4] | [5] | [20] | [6] | [7] | [9] | [10] | [11] | [12] | [15] | [16] | [17] | [18]

C=CCCCCCCCCC(=O)OCCCC
inactive: [1] | [2] | [4] | [5] | [20] | [6] | [8] | [9] | [10] | [11] | [12] | [13] | [14] | [16] | [17] | [18] | [19]

Cc1ccccc1C(N)=O
inactive: [1] | [2] | [4] | [5] | [20] | [6] | [7] | [8] | [9] | [10] | [11] | [13] | [14] | [16] | [17] | [18] | [19]

CC(C)OC(=O)CCC(=O)OC(C)C
inactive: [1] | [2] | [4] | [5] | [20] | [6] | [7] | [9] | [10] | [11] | [13] | [15] | [16] | [17] | [18] | [19]
